TROY NFkB inh: inhibitors of TROY-driven NF-kB signaling, primary screen, Q293 LMP1-TROYcd cells, NF-kB luciferase, uHTS; actives 0.98% (n = 360,000); Q293 LMP1-TROYcd NF-kB luciferase reporter, 4 h; inhibition, % at 10 µM;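 active = compounds whose plate-normalised and pattern-corrected inhibition of the luciferase reporter signal at the single screening dose is 50% or more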
EBV LMP1 NFkB: EBV LMP1-driven NF-kappaB luciferase reporter inhibitors, primary screen, cell-based, luminescence, single point | LMP1-induced NF-kappaB luciferase reporter cells | inhibition, % at 12.5 µM | actives 0.69% (n = 350,000) | AID 504558, 2011; in the data active = inhibition above about 41%;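 note: 0% = neutral control wells and 100% = reference inhibitor control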
MITF act: activators of MITF-driven TRPM1 promoter reporter, primary screen, cell-based, SK-MEL-5, luciferase, single point. AID 588334, 2011. SK-MEL-5 TRPM1-promoter luciferase, 24 h; % of positive control, neutral wells = 0. actives 0.75% (n = 300,000). activation, % at 12.5 µM;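 active = mean activation of at least 80% with every replicate also reaching 80%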;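 note: 0% = neutral control wells and 100% = parthenolide positive control wells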
LGR2 antag: inhibitors of bursicon-induced LGR2 CRE-luciferase signal, primary screen, cell-based, HEK293, CRE-luciferase reporter, bursicon stimulation; Drosophila bursicon receptor LGR2 (rickets); bursicon-stimulated, 4 h; inhibition, % at 9.99 µM; actives 0.35% (n = 380,000); AID 720647, 2013;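 active = drop in luminescence signal, shown as inhibition above about 50% in the replicate tests, limit read from the data, passing the limit was not always enough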;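 note: agonist challenge used bursicon conditioned medium at about half maximal strength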
TWEAK Fn14 block: inhibitors of TWEAK-Fn14 signaling, primary screen, luciferase reporter cells, uHTS | TWEAK-stimulated Fn14 reporter cells, luciferase luminescence, 8 h | AID 1159606, 2016 | actives 2% (n = 360,000) | inhibition, % at 10 µM; in the data active = inhibition above about 50%
TRPM1 prom inh: inhibitors of MITF-dependent TRPM1 promoter reporter, primary screen, cell-based, SK-MEL-5, single point, luciferase; inhibition, % at 12.5 µM; SK-MEL-5 TRPM1 promoter luciferase, 24 h; actives 0.83% (n = 330,000);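 active = mean inhibition across replicates of 60% or more, whatever share of single replicates reaches that level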
* marks the source's active call; other numbers are inactive results; / = not tested or not shown. A selection: hits, their analogues and other compounds. The true share with any hit is near 3%.

SMILES	TROY NFkB inh	EBV LMP1 NFkB	MITF act	LGR2 antag	TWEAK Fn14 block	TRPM1 prom inh
CO[C@@H]1CN(C)C(=O)c2cc(NS(C)(=O)=O)ccc2OC[C@H](C)N(C(=O)C2CCCC2)C[C@@H]1C	/	/	/	10.6	/	/
Cc1cccc(C(=O)NCC(=O)NC(C)CCc2ccccc2)c1 (stereo not given)	0.6	6.9	-14.3	-2.7	14.1	16.7
CC=Cc1ccc2n(c1=O)C[C@H]1[C@H](CO)[C@@H](C(=O)N3CCC(Cc4ccccc4)CC3)N(C)[C@@H]21 (mixture of isomers)	/	/	/	1.7	/	/
CCC(=O)OCCNc1cc(Sc2nccn2C)c2nonc2c1[N+](=O)[O-]	44.3	26.5	-89.4	19.0	37.2	92.2*
Cn1ccc2c(-c3cccnc3)cc3c(c21)C1CCC3C1 (stereo not given)	22.4	/	/	13.0	-0.6	/
COc1ccc(NC(=O)Nc2ccc3c(c2)C(=O)N([C@@H](C)CO)C[C@H](C)[C@H](CN(C)CC2CCCCC2)OCCCC[C@H](C)O3)cc1	/	/	/	5.2	/	/
COc1cc(CC(=O)N(c2ccccc2)c2nc(C)cs2)cc(OC)c1OC	10.9	51.7*	-12.9	0.5	-15.9	12.4
Cc1cc(C)cc(NC(=O)c2nnn(Cc3cc(C)ccc3C)c2N)c1	18.4	-1.5	13.1	/	18.4	-13.3
C=CC[C@@H](CC(=O)N(CCO)Cc1ccccc1)C(=O)N[C@@H](COC(=O)[C@H](CC=C)CC(=O)OC(C)(C)C)Cc1c[nH]c2ccccc12	24.9	-1.7	-1.5	/	23.1	6.1
CNc1cccnc1C=NNC(N)=S	1.6	67.2*	/	27.5	-7.6	46.5
c1ccc(N2CCN(Cc3ccnc4ccccc34)CC2)cc1	-9.0	14.9	-9.2	/	5.7	12.0
O=C(Nc1ccc2c(c1)OCO2)Nc1ccc2c(c1)OCO2	-41.2	-21.3	74.6	-39.1	-30.4	-71.1
CC(C)NC(=O)CN1C(=O)c2ccccc2S1(=O)=O	-28.1	8.1	7.0	20.0	-12.0	-4.9
CCOC(=O)c1ccc(NC(=O)c2cccc(S(=O)(=O)N3c4ccccc4CC3C)c2)s1 (stereo not given)	8.9	-56.4	-34.8	3.6	53.6*	37.6
COc1ccc(N2CC(C(=O)NCc3cccnc3)CC2=O)cc1 (stereo not given)	/	-6.8	-6.2	/	75.4*	6.3
COc1cccc(N2CCN(Cc3nnnn3C3CCCCC3)CC2)c1	-4.1	0.8	0.5	-3.6	-12.0	-0.7
Cc1noc(C)c1S(=O)(=O)N(C)C[C@@H]1Oc2ccc(NS(=O)(=O)c3ccc(F)cc3)cc2CC(=O)N([C@H](C)CO)C[C@@H]1C	/	/	/	-10.5	/	/
Cn1cccc1C(=O)C(=O)Nc1ccc(F)c(F)c1	-44.7	-31.5	102.8*	-10.4	-5.9	-102.2
Cc1ccc(-n2nnc(-c3nccs3)n2)cc1	65.7*	57.8*	-55.6	-11.6	94.4*	55.0
CN1/C(=C\C=N\O)C(C)(C)c2ccccc21	-0.2	28.0	5.2	3.6	-4.4	-10.1
CC(C)(C)C(=O)OCc1nc(-c2ccc(C(F)(F)F)cc2)cs1	73.3*	-5.7	24.5	-12.9	-23.7	-23.2
Cc1cccc(/C=C2/Sc3ccc(C(=O)NCCCN4CCOCC4)cc3NC2=O)c1	22.9	-6.8	10.1	3.3	-14.2	-7.5
O=c1c(C=NCCCO)c(-c2ccccc2)[nH]n1-c1nc2ccccc2s1	33.9	15.4	-53.5	9.6	77.2*	55.1
O=C(Nc1ccc(F)cc1)N1CC(=O)N2[C@H](CO)[C@@H](c3ccc(C#Cc4cccnc4)cc3)[C@@H]2C1	/	/	/	10.0	/	/
C[C@H](CO)N1C[C@H](C)[C@H](CN(C)C(=O)Nc2ccc(F)cc2)Oc2ccc(NC(=O)Nc3ccc(C(F)(F)F)cc3)cc2C1=O	/	/	/	2.7	/	/

Bioassay records from PubChem BioAssay.
